# In all, about 1,400 compounds went through this assay and about 940 (67%) were called active. Roughly 27% stayed inconclusive and do not appear here. The call rests on the fitted dose curve. So high a share suggests a set chosen from earlier hits. These entries were drawn from the full list.
# Biological target: Atrial natriuretic peptide receptor 2 (Homo sapiens) (UniProt P20594)
# Test: Natriuretic polypeptide receptor (hNpr2) antagonism - Subtype selectivity assay; further: nearly all actives have a fitted effect of over 70% in size
# Conditions: HEK293 hNpr2 GloSensor cGMP luminescence, CNP-stimulated; series mostly up to 57.6 µM; activity change, negative = inhibition: at the top concentration
# Experimental: F. Fan, B. F. Binkowski, B. L. Butler, P. F. Stecha, M. K. Lewis, K. V. Wood, Novel genetically encoded biosensors using firefly luciferase. ACS Chem Biol 3, 346-351 (2008).
# PROTOCOL TABLE (as described by Inglese J, Shamu CE and Guy RK. 2007) SEQUENCE No. (e.g., 1, 2, 3, etc.); PARAMETER (e.g., Cells, Incubation, Reagent, etc.); VALUE and DESCRIPTION. 1. Cells. Seed 1500 HEK293 cGMP-sensor cells expressing hNpr2 per well in 4uL into Greiner 1536-well white/solid bottom high base, TC plates. 2. Incubation. Incubate plated cells at 37C in 5% CO2, 95% RH overnight. 3. Reagent. Add 1uL per well GloSensor reagent from Promega (2% final concentration) or CO2 independent media vehicle control to respective columns of Greiner 1536-well plates. 4. Incubation. Incubate plated cells at ambient temperature for 2 h., protect from light. 5. Compounds. Library compounds and DMSO vehicle control added at 23nL per well, transferred by Pin Tool. 6. Incubation. Incubate plated cells for 30 min. at ambient temperature, protect from light. 7. Detector. GloSensor baseline pre-read luminescence measured using CCD-based camera (Viewlux). 8. Compound. Add 1uL of hNppC peptide to 1 nM final concentration to stimulate hNpr2 or CO2 independent media as vehicle control. 9. Incubation. Incubate treated cells at ambient temperature for 20 min., protect from light. 10. Detector. GloSensor post-hNppC luminescence measured using CCD-based camera (Viewlux). NOTES (numbers refer to Sequence numbers above) 1. HEK293 cells expressing hNpr2 and GIP/pGS-40F were grown to 85-95% confluence (48-72 h) in T175 culture flasks (CO2 independent media supplemented with 10% FBS, 1% Pen/Strep antibiotics, and 1 ug/mL puromycin). Trypsinize and harvest cells from T175 culture flasks and filter through 40 um cell strainer. Cells counted with Invitrogen Countess (30,000,000 - 50,000,000 cells/flask). Cells diluted to a final concentration of 375 cells/uL in CO2 independent media and a Millipore multidrop used to dispense 1500 cells per well (4uL/well) into 13 1536-well Greiner White/Solid bottom, high base tissue-culture treated (TC) plates and one Aurora 1536-well Black/Clear bottom, low base, TC plate (for visual inspection of cell health throughout the duration of the assay). 2. Cells incubated for 24 h. at 37C in 95% RH incubator with metal lid having gas-exchange holes. 3. Prepare GloSensor Reagent (Promega): Reconstitute GloSensor luciferase substrate by adding 8.2mL Hepes buffer to 250mg substrate, mix well, protect from light and stored at -80C. Prepare a fresh 12% GloSensor solution in CO2 independent supplemented plating media (see above). Mix well and store at ambient temperature, protected from light. 1uL 12% GloSensor Luciferase Reagent added (2% final concentration) to respective columns of 13 x 1536-well Greiner plate with BioRaptr, 1uL CO2 independent plating media added to respective columns as vehicle control with BioRaptr. 4. Cells incubated for 2 h. at ambient temperature, protected from light with metal lid having gas-exchange holes. 5. 23nL of library compounds or DMSO vehicle control transferred to 13 Greiner white/solid bottom high base, TC plates in 11 interplate 1:3 titrations (see Yasgar, A. et al. 2008) with Pintool. 6. Cells incubated for 30-50 min. at ambient temperature protected from light with metal lid having gas-exchange holes. 7. Read cellular baseline GloSensor luminescence in presence of test library compounds on the ViewLux [Exposure = 10 s.; Gain = High; Speed = Slow; and Binning = 2X.] 8. hNppC peptide agonist solution prepared at 1 mM (in H2O) stock concentration. From this a working dilution was prepared at 6 nM in CO2 Independent media. 1uL of 6 nM hNppC agonist (1 nM final concentration) or CO2 Independent media vehicle control dispensed into respective columns of 13 x Greiner 1536-well white/solid bottom, tissue culture plates with BioRaptr. 9. Cells incubated for 20 min. at ambient temperature, protected from light with metal lid having gas-exchange holes. 10. […]
# Potency means the concentration at half of the fitted maximal effect.
# Atrial natriuretic peptide receptor 2 (Homo sapiens), sequence (P20594 whole entry, looked up): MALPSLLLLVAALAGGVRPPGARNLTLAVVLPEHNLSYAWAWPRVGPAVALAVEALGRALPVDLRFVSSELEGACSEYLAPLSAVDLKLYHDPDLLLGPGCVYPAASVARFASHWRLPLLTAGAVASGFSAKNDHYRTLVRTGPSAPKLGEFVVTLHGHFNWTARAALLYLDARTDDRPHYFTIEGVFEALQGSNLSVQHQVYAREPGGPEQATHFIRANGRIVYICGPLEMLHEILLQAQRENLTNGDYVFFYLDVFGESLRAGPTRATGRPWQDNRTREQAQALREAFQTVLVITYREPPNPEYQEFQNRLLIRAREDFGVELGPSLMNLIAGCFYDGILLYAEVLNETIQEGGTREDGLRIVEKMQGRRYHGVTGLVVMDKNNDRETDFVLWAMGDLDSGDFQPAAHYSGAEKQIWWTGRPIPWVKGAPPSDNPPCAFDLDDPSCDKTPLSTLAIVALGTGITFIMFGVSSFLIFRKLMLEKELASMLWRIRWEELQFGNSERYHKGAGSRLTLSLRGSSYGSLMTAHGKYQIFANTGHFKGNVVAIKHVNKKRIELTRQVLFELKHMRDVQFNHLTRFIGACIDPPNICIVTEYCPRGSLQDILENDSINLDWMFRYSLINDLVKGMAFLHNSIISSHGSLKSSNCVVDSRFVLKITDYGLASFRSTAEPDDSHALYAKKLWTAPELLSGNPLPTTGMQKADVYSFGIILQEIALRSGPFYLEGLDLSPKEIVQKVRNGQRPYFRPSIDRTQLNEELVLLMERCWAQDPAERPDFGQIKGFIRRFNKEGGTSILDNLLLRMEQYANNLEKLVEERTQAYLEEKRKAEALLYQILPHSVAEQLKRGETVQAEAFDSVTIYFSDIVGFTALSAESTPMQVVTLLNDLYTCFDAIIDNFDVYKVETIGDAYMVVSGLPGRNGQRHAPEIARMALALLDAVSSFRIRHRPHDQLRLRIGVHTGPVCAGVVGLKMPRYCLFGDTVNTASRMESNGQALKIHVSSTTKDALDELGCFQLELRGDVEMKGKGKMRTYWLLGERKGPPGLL
Structure (SMILES),Potency,"activity change, negative = inhibition"
COc1ccc(CC(=O)N2CCC(Cc3nc(-c4ccccc4)no3)CC2)cc1OC,15.3 µM (active),
O=C(NCC1CC1)c1nc2c(o1)CCN(Cc1cccc(F)c1F)CC2,28 µM (active),
COc1ccc(-c2noc(CC3CCN(C(=O)Cc4ccc(OC)c(OC)c4)CC3)n2)cc1,5.44 µM (active),
Cc1ccc2nc(C3CCCN(Cc4ccc(C#N)cc4)C3)[nH]c(=O)c2c1 (centres undefined),24.3 µM (active),
O=C1NCN(Cc2ccc(Cl)cc2)C12CCN(Cc1ccccc1)CC2,19.3 µM (active),
Cc1ccc(C(=O)N2CCN(c3cc(-c4ccc(Cl)cc4)[nH]n3)CC2)c(C)c1,9.68 µM (active),
O=[S+]1([O-])NCC2(CCCN(Cc3ccc(C(F)(F)F)cc3)C2)Oc2ncccc21 (centres undefined),15.3 µM (active),
CCN(CCCNC(=O)c1nnn2cc(-c3ccccc3)[nH]c(=O)c12)c1ccccc1,,-25.7% (inactive)
Cc1noc(C)c1-c1cc(-c2ccccc2Oc2ccccc2)cn2cncc12,11.1 µM (active),
Cc1nn2c(c1-c1ccccc1-c1ccccc1)N(CC1CC1)CCC2,3.14 µM (active),
O=C(c1ccc(Cl)cc1)N1CCCC(n2cc(-c3nc(-c4ccccc4)no3)nn2)C1 (centres undefined),21.7 µM (active),
Cc1c[nH]c(CN2CCCC(CCc3ccc(F)cc3F)C2)c(C)c1=O (centres undefined),3.85 µM (active),
O=C(c1ccccn1)N1CC(Oc2ccc(-c3noc(C4CC4)n3)cc2)C1,19.3 µM (active),
CC(C)(C)c1csc(NC(=O)c2ccc3c(c2)OCCN(C2CCC2)C3)n1,35.3 µM (active),
CCc1ccc(C(=O)N2CCN(c3cc(-c4ccc(F)cc4)[nH]n3)CC2)cc1,21.7 µM (active),
CN(C)CCNC(=O)C(C)(C)Oc1nn(Cc2cccc(Cl)c2)c2ccccc12,31.4 µM (active),
O=C1Nc2ccccc2CN(Cc2ccccc2)C12CCNCC2,17.2 µM (active),
CN(Cc1csc(-c2ccccc2)n1)c1cc(C2CC(O)C2)nc(N)n1 (centres undefined),3.85 µM (active),
COc1ccc(C2Cn3nnc(C(=O)N4CCN(C(=O)c5cccc(Cl)c5)CC4)c3CO2)cc1 (centres undefined),15.3 µM (active),
COc1ccc(C(=O)N2CCC(n3cc(-c4nc(C(C)C)no4)nn3)CC2)cc1F,,-20.8% (inactive)
O=C(c1ccccc1)N1CCNc2cnc(Nc3cccc(C(F)(F)F)c3)nc2C1,28 µM (active),
CC1=NS(=O)(=O)N(C)C=C1C(=O)OCc1nc(-c2ccc(C)cc2)no1,13.7 µM (active),
Cc1cccc(CN2CCc3nc(C(=O)Nc4ccc(Cl)cc4)oc3CC2)c1,12.5 µM (active),
COc1ccccc1Nc1cnc2ccc(N(C)Cc3cccnc3)nn12,28 µM (active),
O=C(NCc1nnc2cc(-c3nc(C4CC4)no3)ccn12)c1ccc(F)cc1Cl,13.7 µM (active),

Structure (SMILES),Potency,"activity change, negative = inhibition"
O=c1[nH]c(C2CCCN(Cc3ccccn3)C2)nn1-c1ccc(Cl)cc1 (centres undefined),10.9 µM (active),
O=C1c2cnc(-c3ccc(Cl)cc3)nc2OCCN1Cc1ccccc1,35.3 µM (active),
CC(C)c1cc(C(=O)N2CCC(n3cc(-c4ccccn4)nn3)CC2)n(C)n1,19.3 µM (active),
O=C(c1ccc(F)cc1Cl)N1CCC(n2cc(-c3nc(-c4ccccc4)no3)nn2)C1 (centres undefined),5.44 µM (active),
COc1cccc(CNC(=O)Cn2c(N(C)Cc3ccccc3)nc(C)cc2=O)c1OC,27.3 µM (active),
O=C(c1ccc(F)cc1F)N1CCN(c2cc(-c3ccc(Cl)cc3)[nH]n2)CC1,19.3 µM (active),
COc1ccc(CCNC(=O)c2noc(-c3ccc(C)cc3)n2)cc1OC,21.7 µM (active),
C1CCC(COCCc2noc(C3CNC3)n2)C1,21.7 µM (active),
COc1cccc(NC(=O)Cn2c(N(C)Cc3ccccc3)nc(C)cc2=O)c1,12.2 µM (active),
COc1cccc(-c2noc(CC3CCN(C(=O)c4ccc(F)cc4)CC3)n2)c1,6.11 µM (active),
CC1(C(=O)NCc2ccc3c(c2)OCO3)CCc2cnc(NCc3ccccc3)nc21 (centres undefined),35.3 µM (active),
CN1CCN(C(=O)C(C)(C)Oc2nn(Cc3cccc(Cl)c3)c3ccccc23)CC1,19.8 µM (active),
O=C(c1cc(F)ccc1Cl)N1CCN(c2cc(-c3ccc(F)cc3)[nH]n2)CC1,24.3 µM (active),
Cc1ccc(OCc2nc(C3CCN(C(=O)CCc4nc5ccc(Cl)cc5[nH]4)CC3)no2)cc1,24.3 µM (active),
Cc1nc(-c2ccncc2)ncc1C(C)Nc1ncnc(C)c1C (centres undefined),17.2 µM (active),
COc1ccc(CN2C(=O)CO[C@H]3CN(Cc4ccc5c(c4)OCO5)C[C@H]32)cc1,31.4 µM (active),
OC1(Cc2cc(-c3ccccc3)no2)CCN(c2ncncn2)CC1,8.62 µM (active),
COc1ccc(-c2noc(CC3CCN(C(=O)CC4CCCCC4)CC3)n2)cc1,12.2 µM (active),
O=C(Cc1c[nH]c2ncc(-c3ccccc3F)cc12)N1CCOCC1,15.7 µM (active),
O=C(c1ccc2cc[nH]c2c1)N1CCC2(CC1)N=C(c1ccc(Cl)cc1)NO2,21.7 µM (active),
Cc1ccc2c(c1)nc1n2[C@@H](CNS(=O)(=O)c2ccccc2)COC1,31.4 µM (active),
COc1ccc(OCC2(C)COc3ccc(C(=O)Nc4cccnc4)cc3N2)cc1 (centres undefined),35.3 µM (active),
Cc1cc(N2CCCC(Cn3cc(Cc4ccccc4)nn3)C2)nc(N)n1 (centres undefined),9.68 µM (active),
O=C(c1ccccc1)N1CCC(C(=O)N2CCC(Cc3nc(-c4ccc(F)cc4)no3)CC2)CC1,19.3 µM (active),

# Source: PubChem BioAssay AID1347046 (National Center for Advancing Translational Sciences (NCATS), 2019)
